Common to all, as to assay: NCI-60 one-dose screen, 48 h (100 = growth as untreated, 0 = no growth, -100 = all killed)
For test [1], the system named is SK-MEL-2 melanoma. The note with it: 10 µM unless noted.
Test [2] deals with EKVX NSCLC. Particulars: 10 µM unless noted.
Test [3] concerns SN12C renal. The note with it: 10 µM unless noted.
For test [4], the system named is UO-31 renal. The note with it: 10 µM unless noted.
Test [5] relates to TK-10 renal. Particulars: 10 µM unless noted.
The subject of test [6] is ACHN renal. The note with it: 10 µM unless noted.
Test [7] has as its system CAKI-1 renal. The note with it: 10 µM unless noted.
The test system of test [8] is A498 renal. Particulars: 10 µM.
For test [9], the system named is HL-60(TB) leukemia. Particulars: 10 µM unless noted.
The test system of test [10] is CCRF-CEM leukemia. Particulars: 10 µM unless noted.
Test [11] deals with MOLT-4 leukemia. Particulars: 10 µM unless noted.
The subject of test [12] is SR leukemia. The note with it: 10 µM unless noted.
Test [13] deals with RPMI-8226 leukemia. The note with it: 10 µM unless noted.
The subject of test [14] is OVCAR-8 ovarian. Particulars: 10 µM unless noted.
Test [15] has as its system OVCAR-5 ovarian. Particulars: 10 µM unless noted.
Test [16] relates to OVCAR-4 ovarian. Particulars: 10 µM unless noted.
The subject of test [17] is SK-OV-3 ovarian. The note with it: 10 µM unless noted.
For test [18], the system named is IGROV1 ovarian. Particulars: 10 µM unless noted.
The subject of test [19] is OVCAR-3 ovarian. Particulars: 10 µM unless noted.
For test [20], the system named is HS 578T breast. Particulars: 10 µM unless noted.

SMILES strings stand for the structures. This is part of a sample that, as a whole, favours compounds with a hit. Of some 83,000 tested, about 20% had one in any assay.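 Step 1: grow cells in 96-well plates. Step 2: add test compound at a single concentration. Step 3: incubate 48 h. Step 4: record percent growth.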 Unmarked numbers belong to inactive results. Calls of active or inactive are those of the source. How the source made its calls: active means growth percent below 10; inactive means the rest.

Take `COc1cc(C=Nc2cccc(Br)c2)ccc1N(CCCl)CCCl`: the growth in [1] was 91.2%; in [2], 120%; in test [3] it was 84.5%; in [4], 69.1%; in test [5] it was 92.9%; in test [6], 18.2%. Moreover, the growth in test [7] was 5.9% (active); in test [8] it was 120%; in test [9], 71.2%; in test [10], 63.5%; in test [11] it was 64.2%; in test [12], 44.1%. The growth is 86.2% in [13]; 81.6% in [14]; 85.6% in [15]; 93.6% in [16]; 71.3% in test [17]; 96.3% in test [18]. The growth was 80.8% in test [19] and 150% in [20].
Consider `C/C(=C\c1ccn(-c2ccc(N)cc2C(F)(F)F)n1)[C@@H]1C[C@@H]2O[C@]2(C)CCC[C@H](C)[C@H](O)[C@@H](C)C(=O)C(C)(C)[C@@H](O)CC(=O)O1`, for which the growth is 18.1% in test [1]; 33.7% in [2]; 22.6% in [3]; 38.2% in [4]; 39.8% in test [5]; 50% in [6]. Moreover, the growth is 31.4% in test [7]; -4.95% (active) in test [8]; -0.118% (active) in [9]; 16.3% in test [10]; 9.23% (active) in test [11]; 12.2% in test [12]. Also, the growth is 5.57% (active) in [13]; 17.4% in [14]; 24.1% in test [15]; 69.7% in [16]; 0.896% (active) in test [17]; 43.5% in test [18]. Further, the values for the growth in test [19] and in [20] were 12.5% and -10.7% (active), respectively.
`Clc1ccc(N2COOC3(OOC2)C2CC4CC(C2)CC3C4)cc1`: the growth in test [1] was 87.4%; in [2], 64.2%; in [3], 66.9%; in test [4], -92.1% (active); in [5], 27.2%; in [6] it was 29.4%. In addition, the growth in test [7] was 52.3%; in [8], 96.8%; in test [9], -58% (active); in test [10], -50.3% (active); in [11], 56.9%; in test [12], 11.2%. Further, the growth in [13] was 35.6%; in [14], 46.6%; in [15], 70.4%; in test [16] it was 87.1%; in test [17] it was 92.9%; in test [18], -52.9% (active). For the same compound, the values for the growth in test [19] and in test [20] were 4.41% (active) and 75.9%, respectively.
As for `CC(C)(C)C(=O)OCOP(=O)(OCOC(=O)C(C)(C)C)C1CCCN(O)C1=O` (centres undefined), the growth in [1] was 24.9%; in test [2] it was 19.7%; in [3], 2.67% (active); in test [4], 5.91% (active); in test [5] it was 2.8% (active); in test [6] it was 8.69% (active). Also, the growth is 5.9% (active) in test [7]; -24.3% (active) in test [8]; -21% (active) in test [9]; 9.89% (active) in [10]; 3.92% (active) in test [11]; 13.7% in test [12]. In addition, the growth in test [13] was -18% (active); in [14], 5.69% (active); in test [15] it was 32.5%; in test [16], 11.2%; in [17], 12.2%; in [18], -4.01% (active). Further, the growth in [19] is 4.08% (active).
Consider `C1CCC2(CC1)OOCNCOO2`, for which the growth in test [1] is 102%; in [2], 99%; in test [3], 110%; in test [4], 93.6%; in test [5] it was 91.3%; in [6], 110%. For the same compound, the growth in test [7] is 93.1%; in [8], 97.4%; in [9], 71.7%; in test [10], 99.5%; in test [11] it was 77.9%; in [12], 62.8%. The growth in [13] is 102%; in [14], 101%; in test [15] it was 109%; in [16], 112%; in test [17] it was 105%; in test [18] it was 104%. For the same compound, the growth is 103% in test [19] and 115% in [20].
With `O=C(CC1(O)C(=O)N(Cc2ccccc2)c2ccccc21)c1ccc(C(=O)NCC2CCC3(CC2)OOC2(CCCCC2)OO3)cc1` (centres undefined), the growth in [1] was 6.18% (active); in test [2], -63.3% (active); in test [3] it was -60.9% (active); in test [4], -81.2% (active); in test [5], -93.2% (active); in test [6], -87.7% (active). The growth was -90.4% (active) in test [7]; -88.7% (active) in test [8]; -67.4% (active) in test [9]; -41.2% (active) in test [10]; -49.9% (active) in test [11]; -49.3% (active) in test [12]. Also, the growth in test [13] is -26.7% (active); in [14], -14.8% (active); in test [15] it was 21%; in [16], -36.6% (active); in test [17], 54.3%; in test [18], -41.8% (active). The growth was -82.4% (active) in test [19] and -6.26% (active) in [20].
As to `CC12CC=CCC1CCC1C2CCC2(C)C(c3ccc(=O)oc3)CCC12O` (centres undefined), the growth was -33.6% (active) in test [1]; -85.1% (active) in [2]; -13.1% (active) in [3]; -91.4% (active) in test [4]; -62.2% (active) in test [5]; -90% (active) in test [6]. Moreover, the growth is -57% (active) in [7]; -22.7% (active) in test [8]; -14% (active) in test [9]; 1.08% (active) in [10]; -15.7% (active) in test [11]; -3.66% (active) in [12]. The growth in test [13] is -9.88% (active); in test [14], -41.8% (active); in test [15], -80.6% (active); in [16] it was -48.1% (active); in test [17], -8.44% (active); in test [18], -12.3% (active). Besides, the growth in test [19] is -76.8% (active); in test [20], -18.5% (active).
With `c1cnc2[nH]cc(-c3csc(-c4cn(CCCCN5CCOCC5)c5ccccc45)n3)c2c1`, the growth is 87.8% in [1]; 64% in test [2]; 67% in [3]; 25.4% in test [4]; 64.4% in test [5]; 32.4% in test [6]. Moreover, the growth in [7] was 44.3%; in [8], 56.8%; in test [9] it was -58.2% (active); in test [10] it was 10.1%; in test [11], 13.1%; in test [12], -20.1% (active). Further, the growth in [13] was 32.6%; in test [14], 60.6%; in test [15], 72.5%; in [16], 74.8%; in test [17], 81.1%; in [18] it was 34.9%. The growth in test [19] is 59.8%; in [20], 54.9%.
